Results as given in PubChem BioAssay (Tox21).
Inconclusive results are not listed. Activity calls are given as the source filed them. Unless noted, the call rests on the fitted dose curve; in most records, active means well fitted curve in the direction sought with a large enough effect in the repeat runs; inconclusive means weak or mixed curves; inactive means no such curve, though single readings can be large; an effect the other way counts as inactive or inconclusive.

How the values were obtained:
[1] = qHTS assay to identify small molecule antagonists of the estrogen related receptor (ERR) signaling pathway from Tox21 library - cell viability counter screen (AID 1224834); further: nearly all actives have a fitted effect of over 30% in size
Outline: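 CellTiter-Fluor fluorescence, read after 30 min at 37 C, measures viability of ERR cells. Cells plated at 2,000/well and incubated 6 h before pin-tool compound addition, then exposed 17.5 hours at 37 C.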

[2] = target: Luciferin 4-monooxygenase (Photinus pyralis) (UniProt P08659); experiment: qHTS assay to identify small molecule inhibitors of firefly luciferase (AID 1224835); further: series mostly up to about 120 µM; nearly all actives have a fitted effect of over 25% in size
Chain of Luciferin 4-monooxygenase (Photinus pyralis) (P08659 whole entry, looked up): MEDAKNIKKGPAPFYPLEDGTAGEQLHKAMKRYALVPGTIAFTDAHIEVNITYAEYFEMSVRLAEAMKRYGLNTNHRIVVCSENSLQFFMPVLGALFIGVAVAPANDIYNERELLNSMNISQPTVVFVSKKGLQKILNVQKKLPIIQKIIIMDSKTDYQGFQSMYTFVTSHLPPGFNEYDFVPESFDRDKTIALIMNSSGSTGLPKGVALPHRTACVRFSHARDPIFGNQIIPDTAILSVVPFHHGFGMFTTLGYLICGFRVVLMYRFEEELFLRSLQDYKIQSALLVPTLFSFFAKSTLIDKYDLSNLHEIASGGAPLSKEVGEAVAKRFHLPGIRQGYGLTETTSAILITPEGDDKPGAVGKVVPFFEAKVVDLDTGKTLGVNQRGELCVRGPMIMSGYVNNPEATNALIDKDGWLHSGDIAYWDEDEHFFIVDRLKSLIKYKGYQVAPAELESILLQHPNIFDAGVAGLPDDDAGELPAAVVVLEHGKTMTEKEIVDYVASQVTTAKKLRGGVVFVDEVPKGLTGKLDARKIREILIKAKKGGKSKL
Outline: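 Quantitative HTS format; KM concentrations of both substrates. Purified P. pyralis FLuc activity quantified from luminescence images.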

[3] = qHTS assay to identify small molecule agonists of the constitutive androstane receptor (CAR) signaling pathway - cell viability counter screen (AID 1224836); further: series mostly up to about 92 µM; nearly all actives have a fitted effect of over 45% in size
Outline: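 23 h treatment, 37 C, 5% CO2. Cell line: HepG2 stably expressing hCAR with a CYP2B6-2.2kb construct. Co-treatment: PK11195, 0.75 uM final. Read-out: CellTiter-Fluor fluorescence intensity.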

[4] = qHTS assay to identify small molecule antagonists of the constitutive androstane receptor (CAR) signaling pathway - cell viability counter screen (AID 1224837); further: series mostly up to about 92 µM; nearly all actives have a fitted effect of over 45% in size
Outline: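 Cytotoxicity counter-screen: CellTiter-Fluor fluorescence after 23 h compound exposure (15-point qHTS) in double-stable HepG2-CYP2B6-hCAR cells, with 50 nM CITCO added.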

[5] = target: Nuclear receptor subfamily 1 group I member 3 (Homo sapiens) (UniProt Q14994); experiment: qHTS assay to identify small molecule agonists of the constitutive androstane receptor (CAR) signaling pathway (AID 1224839);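 further: HepG2 cells stably carrying human CAR and a CYP2B6 luciferase reporter; series mostly up to about 92 µM; nearly all actives have a fitted effect of over 15% in size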
Chain of Nuclear receptor subfamily 1 group I member 3 (Homo sapiens) (Q14994 whole entry, looked up): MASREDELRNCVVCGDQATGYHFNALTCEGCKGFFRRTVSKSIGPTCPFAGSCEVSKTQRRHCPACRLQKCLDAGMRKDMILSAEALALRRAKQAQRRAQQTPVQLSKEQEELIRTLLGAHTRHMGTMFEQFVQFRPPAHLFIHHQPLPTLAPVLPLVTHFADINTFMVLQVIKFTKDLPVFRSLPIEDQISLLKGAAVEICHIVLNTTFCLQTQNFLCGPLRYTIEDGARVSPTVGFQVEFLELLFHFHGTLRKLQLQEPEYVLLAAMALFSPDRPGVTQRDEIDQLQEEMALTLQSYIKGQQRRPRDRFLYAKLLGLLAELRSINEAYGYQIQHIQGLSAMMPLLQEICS
Outline: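 Compounds tested at 15 concentrations on HepG2 cells stably harbouring hCAR and CYP2B6-2.2kb reporter constructs, co-treated with PK11195 (0.75 uM final), 24 h at 37 C; luminescent reporter signal quantified.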

[6] = qHTS assay to identify small molecule antagonists of the estrogen related receptor signaling pathway with the pleiotropic PPARgamma coactivator (PGC) from Tox21 10K library - cell viability counter screen (AID 1224840; active means well fitted cell-killing curve with a large enough effect in the repeat runs, not every such curve was filed as active; further: nearly all actives have a fitted effect of over 40% in size)
Outline: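 Counter-screen for cytotoxicity: after 17.5 h compound exposure at 37 C, CellTiter-Fluor reagent added to PGC/ERR cells for 30 min and fluorescence read. Cells were seeded at 2,000 per well 6 h before dosing.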

[7] = qHTS assay to identify small molecule antagonists of the estrogen related receptor signaling pathway with the pleiotropic PPARgamma coactivator (PGC) from Tox21 10K library (AID 1224841; call rule not given here; further: series mostly up to about 92 µM; actives are mostly falling curves and most rising ones were filed inactive; nearly all actives have a fitted effect of over 50% in size)
Outline: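 Luminescence (One-Glo, 30 min at room temperature) after 18 h compound treatment at 37 C of PGC/ERR reporter cells plated at 2,000 cells/well and settled 6 h beforehand.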

[8] = qHTS assay to identify small molecule agonists of the estrogen related receptor signaling pathway with the pleiotropic PPARgamma coactivator (PGC) from Tox21 10K library (AID 1224842); further: nearly all actives have a fitted effect of over 15% in size
Outline: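 PGC/ERR reporter cells (NTP line) were seeded 2,000 per well, rested 6 h at 37 C/5% CO2, then pin-dosed with compounds in DMSO for 18 h at 37 C; luciferase read by One-Glo luminescence after 30 min at room temperature.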

[9] = target: Thyrotropin receptor (Homo sapiens) (UniProt P16473); experiment: qHTS assay to identify small molecule agonists of the thyroid stimulating hormone receptor (TSHR) signaling pathway (AID 1224843; calls by dose curve; further: nearly all actives have a fitted effect of over 45% in size)
Chain of Thyrotropin receptor (Homo sapiens) (P16473 whole entry, looked up): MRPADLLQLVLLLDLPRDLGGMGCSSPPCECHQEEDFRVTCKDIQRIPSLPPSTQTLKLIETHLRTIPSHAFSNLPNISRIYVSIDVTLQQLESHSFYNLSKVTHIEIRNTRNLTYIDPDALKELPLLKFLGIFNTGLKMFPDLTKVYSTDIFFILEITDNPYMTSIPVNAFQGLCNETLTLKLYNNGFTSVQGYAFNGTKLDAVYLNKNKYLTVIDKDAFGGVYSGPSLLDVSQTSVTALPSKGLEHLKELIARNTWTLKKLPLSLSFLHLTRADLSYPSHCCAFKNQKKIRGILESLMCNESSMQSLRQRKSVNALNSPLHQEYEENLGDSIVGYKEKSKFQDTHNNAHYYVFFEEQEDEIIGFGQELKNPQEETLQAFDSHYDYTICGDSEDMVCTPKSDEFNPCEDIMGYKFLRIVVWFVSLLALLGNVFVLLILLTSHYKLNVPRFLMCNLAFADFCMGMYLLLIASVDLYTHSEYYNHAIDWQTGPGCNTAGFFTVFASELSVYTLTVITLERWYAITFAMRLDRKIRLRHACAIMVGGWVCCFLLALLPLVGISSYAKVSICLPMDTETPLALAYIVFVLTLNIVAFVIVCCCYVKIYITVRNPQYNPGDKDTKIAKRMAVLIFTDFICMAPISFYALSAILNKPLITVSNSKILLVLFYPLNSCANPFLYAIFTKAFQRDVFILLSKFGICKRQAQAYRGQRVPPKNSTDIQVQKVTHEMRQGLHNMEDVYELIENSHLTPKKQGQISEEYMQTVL
Outline: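 Compounds are titrated over 15 concentrations, in triplicate, onto TSHR-HEK293 cells seeded at 800/well. Plates sit 30 min at room temperature before cAMP-d2 and anti-cAMP cryptate are added; signal is read after a further hour.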

[10] = target: Nuclear receptor subfamily 1 group I member 3 (Homo sapiens) (UniProt Q14994); experiment: qHTS assay to identify small molecule antagonists of the constitutive androstane receptor (CAR) signaling pathway (AID 1224838);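 further: HepG2 cells stably expressing hCAR with CYP2B6 luciferase reporter stimulated by CITCO; nearly all actives have a fitted effect of over 40% in size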
Outline: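 Antagonism measured as luciferase signal (ONE-Glo, 30 min, room temperature) in CAR-stimulated cells: HepG2-CYP2B6-hCAR double-stable line exposed 24 hr at 37 C to compound in a 15-point series plus 50 nM CITCO.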

Measured: Potency

CCCO[Si](OCCC)(OCCC)OCCC
not listed: [10]
inactive: all other assays above

CCN(C=O)CC
not listed: [7] | [8] | [10]
inactive: all other assays above

CN(C)C(=O)Oc1cccc([N+](C)(C)C)c1
not listed: [7] | [8]
inactive: all other assays above

Nc1ccncc1N
not listed: [7] | [8]
inactive: all other assays above

CC(=O)c1cnccn1
not listed: [7] | [8] | [10]
inactive: all other assays above

O=[N+]([O-])c1ccc(/C=N\O)o1
inactive: [1] | [2] | [3] | [4] | [10] | [6]

COc1cc(C(=O)NCc2ccc(OCCN(C)C)cc2)cc(OC)c1OC
not listed: [7] | [8]
inactive: all other assays above

Nc1ccn([C@@H]2O[C@H](CO)[C@@H](O)[C@@H]2O)c(=O)n1
not listed: [7] | [9] | [10]
inactive: all other assays above

O=C(O)CCCC[P+](c1ccccc1)(c1ccccc1)c1ccccc1
not listed: [7] | [8]
inactive: all other assays above

COc1c(N2CCNC(C)C2)c(F)cc2c(=O)c(C(=O)O)cn(C3CC3)c12 (stereo not drawn)
inactive: [1] | [2] | [3] | [4] | [5] | [6]

CC(=O)C1CCCCC1=O (stereo not drawn)
not listed: [7] | [8]
inactive: all other assays above

CCN[C@H]1C[C@H](C)S(=O)(=O)c2sc(S(N)(=O)=O)cc21
not listed: [7] | [8] | [10]
inactive: all other assays above

CC1=NS(=O)(=O)c2cc(Cl)ccc2N1
not listed: [7] | [8] | [10]
inactive: all other assays above

N[C@@H](CCC(=O)O)C(=O)O
not listed: [7] | [8] | [10]
inactive: all other assays above
